Source: PubChem (several laboratories)
AHR act = activates the human aryl hydrocarbon receptor. AHR-responsive luciferase reporter cells, luminescence. P35869. activation, % at 5 µM. hit rate 2.5% among 320,000; in the data active = activation above about 47%;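 note: 0% = vehicle wells and 100% = reference agonist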
Target sequence (P35869 whole entry, looked up): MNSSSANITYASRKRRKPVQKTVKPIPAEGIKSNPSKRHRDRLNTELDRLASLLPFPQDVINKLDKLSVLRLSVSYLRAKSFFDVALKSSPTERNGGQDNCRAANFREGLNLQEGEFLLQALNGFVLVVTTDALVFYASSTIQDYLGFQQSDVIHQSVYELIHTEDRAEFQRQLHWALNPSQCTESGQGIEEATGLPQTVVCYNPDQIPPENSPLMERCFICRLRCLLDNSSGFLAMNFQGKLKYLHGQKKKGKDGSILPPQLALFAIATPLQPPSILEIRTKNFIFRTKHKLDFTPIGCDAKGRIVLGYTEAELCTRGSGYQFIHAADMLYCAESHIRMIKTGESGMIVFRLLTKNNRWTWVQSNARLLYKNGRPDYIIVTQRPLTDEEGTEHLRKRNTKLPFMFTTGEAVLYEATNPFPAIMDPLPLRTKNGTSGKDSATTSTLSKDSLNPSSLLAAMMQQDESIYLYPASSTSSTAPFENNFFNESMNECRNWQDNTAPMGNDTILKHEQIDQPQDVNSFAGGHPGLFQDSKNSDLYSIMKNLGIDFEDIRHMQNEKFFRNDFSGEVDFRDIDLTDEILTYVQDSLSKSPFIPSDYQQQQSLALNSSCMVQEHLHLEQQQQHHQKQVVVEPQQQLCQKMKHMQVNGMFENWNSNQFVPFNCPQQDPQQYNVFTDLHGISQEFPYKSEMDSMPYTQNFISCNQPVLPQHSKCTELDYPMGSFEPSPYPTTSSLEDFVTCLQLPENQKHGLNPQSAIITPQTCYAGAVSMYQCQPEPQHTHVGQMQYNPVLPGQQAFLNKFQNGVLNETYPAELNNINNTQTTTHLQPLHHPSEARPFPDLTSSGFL
Platelet DG rel = platelet dense granule release activity. human platelet-rich plasma, SFLLRN dense granule ATP release, luminescence. inhibition, %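 (compounds screened at 7.5 µM in platelet-rich plasma)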. hit rate 0.22% among 300,000;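 active = mean replicate score, as percent of positive control, at or above 50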
HIF act = HIF pathway transcriptional activation | U2OS HRE-luciferase reporter, luminescence; normalized: DMSO 0%, desferrioxamine 100% | activation, % at 7.5 µM (by protocol) | hit rate 0.32% among 300,000 | AID 1910;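 active = mean activation of at least 10% of the iron chelator positive control signal, with at least half of replicates also reaching 10%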
PolyA inhibitor = inhibitors of polyadenylation in S. cerevisiae; hit rate 0.02% among 300,000; activity score, % at 12 µM; S. cerevisiae SKY197-pL101 polyadenylation reporter, beta-gal luminescence; efflux-impaired pdr1/pdr3 knockout yeast; score 100 = 6 SD above DMSO;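 active = lowest replicate activity score at least 50, where 100 means six control SD above control mean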;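 note: yeast exposed to compound for 9 h at 30 °C; higher score means more reporter readthrough which indicates perturbed polyadenylation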
p-CIP stab down = lowers stability of the mouse p/CIP coactivator protein. Q05BA5. F442A p/CIP-EGFP cells, EGFP fluorescence, 16 h. decrease of EGFP signal, % at 10 µM. hit rate 0.01% among 290,000. AID 1984;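 active = EGFP signal decrease of at least 30% at 10 µM or well 3 SD below plate mean, unless failing retest; inactive = the rest, including hits failing retest or dose response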
* hit, by the source's call; ? = inconclusive; . = no result given. Only some compounds are listed: those with a hit (about 2.8% of all), similar ones and a draw of the others.

SMILES | AHR act | Platelet DG rel | HIF act | PolyA inhibitor | p-CIP stab down
Cc1[nH]c2ccccc2c1/C=N/NC(=O)c1cccs1 | 74* | -2 | 2 | -1 | -4
CCCC(=O)N/C(N)=N/c1nc(C)c2ccccc2n1 | 60* | -22 | 1 | -11 | -6
CCOCCCNC(=O)CN1C(=O)COc2ccc(S(=O)(=O)N3CCCCCC3)cc21 | -3 | -4 | 1 | -13 | -3
CCOC(=O)CN1C(=O)C(C)(C)Oc2ccc(C(=O)Nc3ccccc3OC)cc21 | 15 | -4 | 0 | -1 | -4
COc1ccccc1Nc1nc(NCCCN(C)C)nc(N)c1[N+](=O)[O-] | 62* | 6 | 1 | 8 | -9
CCOc1ccc2c(c1)c1nc3ccccc3nc1n2C | . | 0 | 1 | -9 | 9
COc1ccc(CC(=O)Nc2ccc(OC)c(NC(=O)c3ccco3)c2)cc1 | 9 | -4 | 0 | 21 | 0
COc1ccccc1CNC(=O)CN1C(=O)N(C)C2(CCCCC2)C1=O | -1 | . | . | . | .
CC(=O)Nc1cccc(N2C(=O)CC(Cc3ccccc3)C2=O)c1 (centres undefined) | 1 | 57* | 0 | 5 | 0
COc1cc2c(cc1NC(=O)C(C)N1CCN(S(=O)(=O)c3ccc(C)c(C)c3)CC1)oc1ccccc12 (centres undefined) | 59* | -10 | 0 | 19 | -3
O=C(N/N=C\c1cc2c(cc1Cl)OCO2)c1cccs1 | 78* | 0 | 2 | ? | 8
CC(=O)c1ccc(N2C(=NC(=O)COc3ccccc3)SC3CS(=O)(=O)CC32)cc1 (centres undefined) | 5 | 1 | 473* | 35 | -10
O=C(N/N=C/c1ccc(Cl)cc1)Nc1ccccc1 | 67* | -12 | 5 | -27 | 0
Cc1ccccc1NCCNc1ccccc1C | 0 | 4 | 0 | 8 | -7
O=C(NCc1nc2ccccc2[nH]1)c1c(F)c(F)c(F)c(F)c1F | 2 | -5 | 74* | -1 | -13
COc1cc(N2CCCC2)ccc1[N+](=O)[O-] | 3 | 1 | -1 | 7 | 2
O=C(Nc1ccc2c(c1)OCO2)c1ccc2nc[nH]c2c1 | 62* | 12 | 3 | -3 | 8
COCCn1c(C)cc(C2=NNC(=NC3CC3)SC2)c1C | -8 | 82* | -6 | 3 | 9
O=C/C(=C\Nc1ccc(Cl)cn1)c1nc2cc(Cl)ccc2o1 | 51* | 5 | 1 | 1 | -30
COc1ccccc1-c1noc(-c2ccccc2C(=O)NCc2ccco2)n1 | 50* | 0 | 1 | 1 | 9
CCN(CC)c1ccc(/C=N/n2c(-c3ccccc3Br)n[nH]c2=S)cc1 | 7 | 24 | 0 | -6 | 12
Clc1ncccc1-c1nnn(-c2ccccc2)n1 | 30 | 5 | 1 | -5 | -12
Cn1c(SCC(=O)Nc2cccc(F)c2)nnc1-c1cccnc1 | 34 | -1 | 1 | 3 | -5
O=C(Nc1cccc(C(F)(F)F)c1)Oc1ccc(Cl)c2cccnc12 | 49* | -4 | -10 | 9 | 9
Cc1c(N=C2Nc3cccc4cccc2c34)c(=O)n(-c2ccccc2)n1C | 90* | 5 | 0 | -8 | -5
SMILES | AHR act | Platelet DG rel | HIF act | PolyA inhibitor | p-CIP stab down
CC(=O)Nc1ccc(N2N=C(C)C(N=Nc3ccccc3)C2=O)cc1 (centres undefined) | 50* | -5 | 0 | -12 | -1
CN(C)c1oc(/C=C/c2ccccc2)nc1C#N | 50* | 0 | 2 | -11 | -4
O=C(CN1CCN(C(=O)c2ccco2)CC1)Nc1ccc(F)cc1F | 0 | 0 | 1 | -1 | -3
COc1ccc(CN2CCc3ccccc3C2)c(OC)c1OC | 0 | -1 | 0 | 10 | -1
CCOc1ccc(OCCN2C(=O)NC(Cc3c[nH]c4ccccc34)C2=O)cc1 (centres undefined) | 15 | -2 | 0 | -6 | -9
NC(=O)N1N=C2/C(=C/c3ccccc3)CCCC2C1c1ccccc1 (centres undefined) | 59* | -3 | 0 | -12 | -10
CCc1noc(C)c1C(=O)OCC(=O)Nc1nc(-c2ccc(F)c(F)c2)cs1 | 2 | . | . | . | .
CSc1ccccc1NC(=O)COC(=O)Cn1cc(C(F)(F)F)ccc1=O | -1 | . | . | . | .
COc1ccc(N(CC(=O)Nc2ccc(C(C)C)cc2)S(=O)(=O)c2c(C)noc2C)cc1 | 6 | -4 | 0 | 11 | 5
CC1CCCCN1C(=O)COC(=O)C1CCN(S(=O)(=O)c2ccc3c(c2)OCCO3)CC1 (centres undefined) | -2 | 3 | 0 | 9 | .
Cc1ccc(C2=NS(=O)(=O)N(C)C(C(=O)NC3CCCC3)=C2)cc1 | 0 | -7 | 31* | 35 | -3
COc1cc(/C(C#N)=C/c2ccccc2)c([N+](=O)[O-])cc1OC | 47* | -10 | -44 | 0 | 8
